In the library only some 3.1% were active in any assay of this set; here they are far more common.
PP1 inh – counter-screen for PP5 inhibitors: inhibitors of human PP1-alpha. P62136. purified PP1alpha, OMFP fluorescence. actives 0.9% (n = 320,000). inhibition, % at 6.7 µM;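 active = inhibition above the mean inhibition of all tested compounds plus 3 SD, computed separately for each screening campaign, cut at about 15% in these data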
SKKanGAS inh – blocks kanamycin growth of S. pyogenes SKKanGAS strain; BacTiter-Glo, 6 h; inhibition, % at 7.5 µM; actives 1.3% (n = 300,000); AID 1662;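 active = mean replicate score, as percent of positive control median, at least 50; inconclusive = mean below 50 but one replicate at or above 50; inactive = mean and every replicate below 50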;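 also: strain carries kanamycin resistance gene driven by streptokinase promoter and grows in 40 µg/ml kanamycin; loss of luminescence reflects streptokinase promoter inhibition or plain growth inhibition; 0% = median of DMSO wells and 100% = positive control at its reference dose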
Beta cell apopt – beta cell apoptosis inhibition. AID 435005. actives 0.8% (n = 300,000). protection from apoptosis, % (concentration not given with the values). INS-1E cytokine-induced death, ATP luminescence, 48 h; percent of positive-control rescue, neutral wells zero;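 active = Every replicate reaches about 75%, or at least half do and their mean reaches it too, limit read from the data; inconclusive = At least half of replicates reach the limit but their mean does not; inactive = Under half of replicates reach the limit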;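 also: 0% = cytokine-treated negative control wells and 100% = positive control rescue; higher means more ATP so stronger rescue from cytokine killing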
PP5 inh – blocks human protein phosphatase 5 activity. P53041. purified PP5c, OMFP substrate fluorescence. inhibition, % at 6.7 µM. actives 0.18% (n = 320,000);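 active = inhibition above the campaign's mean inhibition across all tested compounds plus 3 SD, cut at about 9.5% in these data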;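 also: 0% = DMSO only and 100% = 100 µM cantharidin control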
Target sequence (P53041 whole entry, looked up): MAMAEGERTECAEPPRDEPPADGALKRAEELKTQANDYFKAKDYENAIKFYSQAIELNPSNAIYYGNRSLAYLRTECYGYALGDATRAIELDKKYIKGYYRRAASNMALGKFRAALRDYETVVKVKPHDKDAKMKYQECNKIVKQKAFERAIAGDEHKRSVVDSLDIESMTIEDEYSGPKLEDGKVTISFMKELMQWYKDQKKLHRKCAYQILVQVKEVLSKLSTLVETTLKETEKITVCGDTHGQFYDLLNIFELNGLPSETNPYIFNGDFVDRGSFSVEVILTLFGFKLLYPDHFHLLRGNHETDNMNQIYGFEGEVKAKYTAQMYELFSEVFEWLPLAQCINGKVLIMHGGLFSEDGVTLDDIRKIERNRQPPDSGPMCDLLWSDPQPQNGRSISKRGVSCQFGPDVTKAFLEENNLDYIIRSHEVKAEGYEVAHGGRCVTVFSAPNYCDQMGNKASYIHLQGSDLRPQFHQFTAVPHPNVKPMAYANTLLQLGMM
CSC inhib – cancer stem cell inhibition. actives 1.1% (n = 300,000). inhibition, % at 7.5 µM. AID 2717. cancer stem cell-like cells viability, luminescence; in the data active = inhibition above about 75%; inconclusive = no clear call, values can overlap the other calls; tested in HMLE shEcad cells
* marks the source's active call; other numbers are inactive results; ! = a repeat was not active.

For O=c1cc(N=Nc2ccc(Cl)cc2)[nH]c(=O)[nH]1 the results were PP1 inh 1, SKKanGAS inh 97*, Beta cell apopt 10, PP5 inh -2 and CSC inhib 116*.
Screening COc1cc(OC)c2cc(C(=O)N/N=C/c3ccccc3O)[nH]c2c1 returned PP1 inh 7, SKKanGAS inh 103*, Beta cell apopt 85*, PP5 inh 2 and CSC inhib 71.
`CC1CC1C(=O)Nc1nc(-c2ccccn2)cs1` (stereo not given) gave PP1 inh 6, SKKanGAS inh 85*, Beta cell apopt -1, PP5 inh 5 and CSC inhib 2.
For Cc1ccc(C(=O)/C=C\C(=O)c2ccc(C)cc2)cc1 the results were PP1 inh 0, SKKanGAS inh 56*, Beta cell apopt -6, PP5 inh -1 and CSC inhib 10.
Cc1ccc(S(=O)(=O)n2cc(-c3ccccc3)c3ccccc32)cc1 was read as PP1 inh -2, Beta cell apopt 15, PP5 inh 4 and CSC inhib 99*.
COc1ccc(CNc2oc(COc3ccccc3)nc2C#N)cc1 was read as PP1 inh 3, SKKanGAS inh -6, Beta cell apopt -4, PP5 inh 5 and CSC inhib 7.
N#Cc1ccc(-c2csc(NNC(=O)c3ccccc3)n2)cc1 was read as PP1 inh 3, SKKanGAS inh 17, Beta cell apopt 79*, PP5 inh 2 and CSC inhib -1.
For CCCCOc1ncnc2c1[nH]c1ccc(F)cc12 the results were PP1 inh -3, SKKanGAS inh -7, Beta cell apopt 110*, PP5 inh 4 and CSC inhib inconclusive.
Screening O=C(NC1CCCCCC1)c1c2c(nc3ccccc13)CCN(Cc1ccccc1)C2 returned PP1 inh 2, SKKanGAS inh -4, Beta cell apopt 8, PP5 inh 3 and CSC inhib 1.
For Cc1ccccc1S(=O)(=O)/N=C(/c1ccccc1)N1CCOCC1 the results were PP1 inh -2, SKKanGAS inh -5, Beta cell apopt -2, PP5 inh 1 and CSC inhib -13.
`CC(C)c1ccc2[nH]c(O)c(N=NC(=O)c3cccc(S(=O)(=O)N4CCCCC4)c3)c2c1` gave PP1 inh 3, SKKanGAS inh 107*, Beta cell apopt 23, PP5 inh 1 and CSC inhib 23.
Screening CC(=O)c1ccccc1N(C(=O)c1ccco1)C(C(=O)NC1CCCC1)c1ccc(C)cc1 (stereo not given) returned PP1 inh -1, SKKanGAS inh -2, Beta cell apopt -3 and PP5 inh -1.
`COc1ccc(C)cc1NC(=O)CN(Cc1nnc(-c2ccc(Cl)cc2)o1)C1CCCC1` gave PP1 inh 16*, SKKanGAS inh 11, Beta cell apopt 2, PP5 inh 3 and CSC inhib 6.
Screening CCn1c(C)nc2cc(C(=O)OC(C(F)(F)C(F)F)C(F)(F)C(F)F)ccc21 returned PP1 inh 3, SKKanGAS inh -15, Beta cell apopt 104*, PP5 inh 7 and CSC inhib 37.
`CC(=O)OCC(=O)Nc1ccc([N+](=O)[O-])cc1Cl` gave PP1 inh -7, SKKanGAS inh -3, Beta cell apopt -6, PP5 inh 1 and CSC inhib -14.
Screening Cc1nc2ccccc2c(=O)n1NC(=O)c1ccc([N+](=O)[O-])cc1 returned PP1 inh -6, SKKanGAS inh -9, Beta cell apopt -2, PP5 inh 2 and CSC inhib -12.
NC(=O)c1oc2ccccc2c1NC(=O)c1ccc(F)cc1 was read as PP1 inh -1, SKKanGAS inh -5, Beta cell apopt -4, PP5 inh 2 and CSC inhib -8.
For CC(NC(=O)/C(C#N)=C/c1ccco1)c1ccccc1 (stereo not given) the results were PP1 inh -2, SKKanGAS inh 3, Beta cell apopt -7, PP5 inh 0 and CSC inhib -1.
`CC(C)CC(=O)O/N=C1\C(=O)N(c2ccccc2)c2ccccc21` gave PP1 inh -1, SKKanGAS inh -9, Beta cell apopt -2, PP5 inh 3 and CSC inhib 2.
Screening CC(C)CC(OC(=O)c1ccco1)C(=O)NC1CCCC1 (stereo not given) returned PP1 inh -1, SKKanGAS inh 4, Beta cell apopt 3, PP5 inh -2 and CSC inhib 2.
CC(C)=CCc1c(O)ccc(C2COc3c(CC=C(C)C)c(O)cc(O)c3C2=O)c1O (stereo not given) was read as PP1 inh -10, SKKanGAS inh 51*, Beta cell apopt -5, PP5 inh 3 and CSC inhib -5.
NS(=O)(=O)c1ccc(N=C2C(=O)Nc3ccccc32)cc1 was read as PP1 inh 16*, SKKanGAS inh -5, PP5 inh 0 and CSC inhib 0.
S=C(Nc1ccc(Cl)cc1)Nc1cccc2cnccc12 was read as PP1 inh -3, SKKanGAS inh 3, Beta cell apopt 91*, PP5 inh 1 and CSC inhib 52.
For O=C(Nc1nnc(-c2ccccc2)o1)C1CCCN1S(=O)(=O)c1cccs1 (stereo not given) the results were PP1 inh -6, SKKanGAS inh 0, Beta cell apopt -11, PP5 inh 1 and CSC inhib -1.
`CC(=O)c1cccc(CN2CCCC(C(=O)Nc3ccc(-c4ccco4)cc3)C2)c1` (stereo not given) gave PP1 inh 3, SKKanGAS inh 17, PP5 inh 0 and CSC inhib -6.
For O=C1NC(=O)c2cc(Br)cc3cccc1c23 the results were PP1 inh -4, SKKanGAS inh -4, PP5 inh 0 and CSC inhib 5.
Screening CCCCCCSc1cccc(-c2nc3ccc(C)cn3c2NCc2ccccc2)c1 returned PP1 inh 13, SKKanGAS inh 33, Beta cell apopt 3, PP5 inh 4 and CSC inhib 80*.
CC1=NN(C(N)=S)C(=O)C1N=Nc1ccc(C)cc1C (stereo not given) was read as PP1 inh 7, SKKanGAS inh 4, Beta cell apopt 34, PP5 inh 3 and CSC inhib -14.
Screening Cc1ccc2nc(N3C(=O)C(O)=C(C(=O)c4cc5ccccc5o4)C3c3cccs3)sc2c1 (stereo not given) returned PP1 inh 12, SKKanGAS inh 104*, Beta cell apopt 4, PP5 inh 1 and CSC inhib 1.
`CCS(=O)(=O)c1ncc(Cl)c(C(=O)Nc2ccc(S(=O)(=O)N3CCC(C)CC3)cc2)n1` gave PP1 inh 5, SKKanGAS inh 9, Beta cell apopt 108*, PP5 inh 3 and CSC inhib 118*.
For COc1cc(CN2CCN(c3cccc(Cl)c3)CC2)cc(OC)c1OC the results were PP1 inh 5, SKKanGAS inh 6, Beta cell apopt 2, PP5 inh 4 and CSC inhib 93*.
`O=C(/C=C/c1cccc(Cl)c1)c1nc2ccccc2[nH]1` gave PP1 inh 8, SKKanGAS inh 17, Beta cell apopt -3, PP5 inh 2 and CSC inhib 84*.

Assay outcomes (PubChem)
